This is an account of results in PubChem BioAssay AID1347420 (Sanford-Burnham Center for Chemical Genomics, 2020).

Screen size: about 1,300 compounds; about 980 (75%) were called active. Another 4% or so got no clear call; they are omitted. The list shows a part of the results. A number with no mark means an inactive call.

In this assay the target is Sulfhydryl oxidase 1 (Homo sapiens) (UniProt O00391). In words: inhibition of human sulfhydryl oxidase QSOX1 – biochemical, HyperBlu H2O2 luminescence, HTS, primary screen (AID 1347420). Further: values above 100% were filed as inconclusive. The note with it: recombinant QSOX1, HyperBlu H2O2 luminescence; at 12.5 µM; stronger effect = higher value; active = any value above zero.
Chain of Sulfhydryl oxidase 1 (Homo sapiens) (O00391 whole entry, looked up): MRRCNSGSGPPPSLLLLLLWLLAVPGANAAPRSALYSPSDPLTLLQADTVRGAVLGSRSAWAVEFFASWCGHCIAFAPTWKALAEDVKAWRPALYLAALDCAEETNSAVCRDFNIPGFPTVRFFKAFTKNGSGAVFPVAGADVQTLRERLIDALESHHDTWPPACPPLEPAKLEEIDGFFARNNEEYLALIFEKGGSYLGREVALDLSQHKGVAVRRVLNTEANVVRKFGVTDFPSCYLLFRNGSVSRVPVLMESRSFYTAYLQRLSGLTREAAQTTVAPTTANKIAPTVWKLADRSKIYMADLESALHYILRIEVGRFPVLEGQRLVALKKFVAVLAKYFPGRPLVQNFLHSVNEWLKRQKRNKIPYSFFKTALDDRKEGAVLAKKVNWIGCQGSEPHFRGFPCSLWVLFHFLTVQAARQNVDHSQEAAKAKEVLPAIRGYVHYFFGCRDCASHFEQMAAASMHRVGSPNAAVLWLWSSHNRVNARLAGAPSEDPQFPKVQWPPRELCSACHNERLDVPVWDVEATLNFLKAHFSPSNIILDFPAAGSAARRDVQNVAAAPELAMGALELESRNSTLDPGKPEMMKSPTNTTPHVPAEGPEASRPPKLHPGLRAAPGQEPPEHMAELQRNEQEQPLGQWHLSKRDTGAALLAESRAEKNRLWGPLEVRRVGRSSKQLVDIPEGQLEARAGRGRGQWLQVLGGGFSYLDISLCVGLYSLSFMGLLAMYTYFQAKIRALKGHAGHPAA
As to `Cc1ccccc1N1C(=O)c2cc(S(N)(=O)=O)c(Cl)cc2NC1C` (centres undefined), the inhibition (as a rule, the drop in the measured response relative to a control, in per cent) is 9.2% (active). The result for `CN1Cc2sccc2C(c2ccc(O)c(O)c2)C1` (centres undefined) reads 84.1% (active); that for `CC1=C(/C=C/C(C)=C/C=C/C(C)=C\C(=O)O)C(C)(C)CCC1`, 3.1% (active); that for `O=C1NC(=O)/C(=C/c2ccc(-c3ccc(F)cc3O)o2)S1`, 0%. For `COc1cc(/C=C(\C#N)C(=O)Nc2nnc(C(F)(F)F)s2)ccc1OCc1ccc(C(F)(F)F)cc1C(F)(F)F`, the inhibition was -0.4%. For the compound `N=C(N)c1ccc(OCCCCCOc2ccc(C(=N)N)cc2)cc1`, the inhibition was 14.9% (active). Regarding `CCCC(C(=O)OCCN(CC)CC)(c1ccccc1)c1ccccc1`, the inhibition was 6.2% (active). With `Nc1ncnc2c1c(I)cn2[C@@H]1C[C@H](N)[C@@H](O)[C@H]1O`, the inhibition was 22.5% (active). The result for `CC(C)COC(=O)OCN1C(=O)CN(CCN2CC(=O)N(COC(=O)OCC(C)C)C(=O)C2)CC1=O` reads 12.5% (active); that for `C=C[C@@]1(C)CC(=O)[C@]2(O)[C@@]3(C)[C@H](O)CCC(C)(C)[C@@H]3[C@H](O)[C@H](OC(C)=O)[C@@]2(C)O1`, -4.2%; that for `CC(=O)[C@H]1CC[C@H]2[C@@H]3CCC4=CC(=O)CC[C@]4(C)[C@H]3CC[C@]12C`, 12.3% (active).

For `O=C(CCCCCN1CCN(c2ccccc2-c2ccccc2)CC1)NC1CCCc2ccccc21` (centres undefined), the inhibition was 22.8% (active). In the case of `Cc1cccc(C)c1NC(=O)C(C)N` (centres undefined), the inhibition was 17.2% (active). As for `Cn1c(=O)[nH]c2ncn(C)c2c1=O`, the inhibition was -0.4%. With `CC(C)Cn1c(=O)n(C)c(=O)c2[nH]cnc21`, the inhibition is -4.6%.

`CC(=O)O[C@H]1Cc2ccccc2N(C(N)=O)c2ccccc21`: the inhibition is -8.4%. For the compound `CC(=O)O[C@H]1CC2(C)[C@@H](C[C@@H](O)[C@H]3[C@@]4(C)CC[C@@H](O)[C@@H](C)[C@@H]4CC[C@@]32C)/C1=C(/CCC=C(C)C)C(=O)O` (some centres undefined), the inhibition was 15.9% (active). Next, `O=C(O)CCC/C=C\C[C@@H]1[C@@H](/C=C/[C@H](O)C2Cc3ccccc3C2)[C@@H](F)C[C@@H]1O`: -13.7%.

On to `COc1cc(C(O)C(=O)O)ccc1O` (centres undefined), for which the inhibition was 12.1% (active).

Consider `Cn1ccnc1`, for which the inhibition is 9.1% (active). On to `NC(=O)C(=O)O`, for which the inhibition is 11% (active). `CN1Cc2c(N)cccc2C(c2ccccc2)C1` (centres undefined): the inhibition is -2.6%. Regarding `CC(=O)[C@]1(O)Cc2c(O)c3c(c(O)c2[C@@H](O[C@H]2C[C@H](N)[C@H](O)[C@H](C)O2)C1)C(=O)c1ccccc1C3=O`, the inhibition was 50.8% (active). With `CC(N)(Cc1ccc(O)cc1)C(=O)O` (centres undefined), the inhibition was 50.5% (active). Consider `CC1CCN=C(N)S1` (centres undefined), for which the inhibition is 29.6% (active). On to `C=C[C@H]1CN2CC[C@@H]1C[C@@H]2[C@H](O)c1ccnc2ccc(OC)cc12`, for which the inhibition is 4.7% (active).

With `CC(=O)[C@@]1(O)CC[C@H]2[C@@H]3CCC4=CC(=O)CC[C@]4(C)[C@H]3CC[C@@]21C`, the inhibition was 0.7% (active).

For the compound `O=C(OCCN1CCOCC1)C1(c2ccccc2)CCCCC1`, the inhibition was 14.9% (active). On to `Nc1c2c(nc3ccccc13)CCCC2O` (centres undefined), for which the inhibition was 4% (active). As for `CCC(=O)c1ccc2c(c1)N(CCCN(C)C)c1ccccc1S2`, the inhibition was 96.5% (active).

As for `NCCS(=O)(=O)O`, the inhibition is 9.8% (active). Consider `C[C@]12C=CC(=O)C=C1CC[C@@H]1C2=CC[C@]2(C)[C@@H](C(=O)CN3CCN(c4cc(N5CCCC5)nc(N5CCCC5)n4)CC3)CC[C@@H]12`, for which the inhibition was 21.5% (active). Consider `O=C(O)CN(CCOCCOCCN(CC(=O)O)CC(=O)O)CC(=O)O`, for which the inhibition is 13.4% (active).

For the compound `N[C@@H](Cn1ccc(=O)c(O)c1)C(=O)O`, the inhibition was 10.1% (active).

`CN[C@H](CC(C)C)C(=O)N[C@H]1C(=O)N[C@@H](CC(N)=O)C(=O)N[C@H]2C(=O)N[C@H]3C(=O)N[C@H](C(=O)N[C@H](C(=O)O)c4cc(O)cc(O)c4-c4cc3ccc4O)[C@H](O)c3ccc(c(Cl)c3)Oc3cc2cc(c3O[C@@H]2O[C@H](CO)[C@@H](O)[C@H](O)[C@H]2O[C@H]2C[C@](C)(N)[C@H](O)[C@H](C)O2)Oc2ccc(cc2Cl)[C@H]1O`: the inhibition was -8.2%.

For `COc1ccc(CCn2nnnc2C2(c3ccc(C)cc3)CC2)cc1`, the inhibition is 14.5% (active). As to `NC(=Nc1ccccc1)NC(=O)c1nc(Cl)c(N)nc1N`, the inhibition was 13.3% (active). For the compound `C[C@H]1CC2C3CCC4=CC(=O)C=C[C@]4(C)[C@@]3(Cl)[C@@H](O)C[C@]2(C)[C@@]1(O)C(=O)CO` (some centres undefined), the inhibition was -10.3%. Consider `O=C(O)CCC(C(=O)O)N1C(=O)c2ccccc2C1=O` (centres undefined), for which the inhibition was -7.5%.

For the compound `Cc1ccc([N+](=O)[O-])cc1S(=O)(=O)N(C)C`, the inhibition was -9.6%. On to `N=c1ccn2c(n1)OC1C(O)[C@@H](CO)O[C@H]12` (some centres undefined), for which the inhibition is 6.1% (active). In the case of `CN(C)c1nc2c(Br)c(Br)c(Br)c(Br)c2[nH]1`, the inhibition was 46.6% (active). The result for `O=NN(CCCl)C(=O)NCCCl` reads 10.3% (active).

For `Cc1cnc(NC(=O)C2=C(O)c3ccccc3S(=O)(=O)N2C)s1`, the inhibition is 44.2% (active). Next, `OC1(c2ccc(Cl)cc2)CCN(Cc2c[nH]c3ccccc23)CC1`: 14.4% (active); `CCOC(=O)C1=C(C)NC(C)=C(C(=O)OCC)C1c1c(F)c(F)c(F)c(F)c1F`: -4.7%. In the case of `Clc1ccc2c(c1)N=C(N1CCNCC1)c1ccccc1N2`, the inhibition is 69.5% (active). Regarding `CCCCS(=N)(=O)CC[C@H](N)C(=O)O` (some centres undefined), the inhibition is -12.9%. For the compound `O=[N+]([O-])c1ccc2c(c1)S(=O)(=O)C=C2`, the inhibition was 39.1% (active). For `Fc1ccc(CN(C2=NCCN2)c2c(Cl)cccc2Cl)cc1`, the inhibition was -1.5%. Regarding `CNCCCC12CCC(c3ccccc31)c1ccccc12`, the inhibition is 1.9% (active). For `O=C(O)Cc1c[nH]c2ccc(O)cc12`, the inhibition was 47.5% (active). The result for `CN1CCc2cccc3c2C1Cc1ccc(O)c(O)c1-3` (centres undefined) reads 73.2% (active). Consider `CNCCCC1c2ccccc2C=Cc2ccccc21`, for which the inhibition is 3.6% (active). Next, `COc1ccc(NC=O)c(C(=O)CCNC(C)=O)c1`: -9.8%.

For `CC(COc1ccccc1)N(CCCl)Cc1ccccc1` (centres undefined), the inhibition was -3.7%. For `CCCCC#Cc1nc(NC)c2ncn([C@@H]3O[C@H](CO)C(O)[C@@H]3O)c2n1` (some centres undefined), the inhibition was 20.2% (active).

As to `COc1cccc2c1[C@@H]1CN(CCCCn3c(=O)[nH]c4c(sc5ncc(-c6ccccc6)nc54)c3=O)C[C@@H]1CO2`, the inhibition was 47% (active).

Consider `O=C(O)CNC(=O)C(CS)Cc1ccccc1` (centres undefined), for which the inhibition is 3.5% (active). `O=C1OC(=O)C2C3CCC(O3)C12` (centres undefined): the inhibition is 9.8% (active).

For the compound `Cc1cc(NC2CCCCC2)nc(-n2nc(C)cc2C)n1`, the inhibition was 6.3% (active).

Turning to `COC(=O)[C@H]1[C@H]2C[C@H]3c4[nH]c5ccccc5c4CCN3C[C@H]2CC[C@@H]1O`, the inhibition was 50.6% (active). On to `O=C(c1ccc2c(c1)OCCO2)N1CCCCC1`, for which the inhibition was 5.6% (active). Regarding `CN1CCC(=C2c3ccccc3C=Cc3ccccc32)CC1`, the inhibition was -2.7%. In the case of `CC(N)=NCCCC[C@@H](N)C(=O)O`, the inhibition is 5% (active). Next, `O=C(O)C1=CCCN(CCON=C(c2ccccc2)c2ccccc2)C1`: -7.5%. As to `Ic1ccc(N2CCN(Cc3c[nH]c4ncccc34)CC2)cc1`, the inhibition was 23.8% (active). Consider `CC/C(=C(\c1ccccc1)c1ccc(OCCN(C)C)cc1)c1ccccc1`, for which the inhibition was -2.1%. On to `O=C(CCNNC(=O)c1ccncc1)NCc1ccccc1`, for which the inhibition is 0.1% (active). With `C[N+](C)(C)CCOP(=O)(O)OP(=O)([O-])OC[C@H]1O[C@@H](n2ccc(N)nc2=O)C(O)[C@H]1O` (some centres undefined), the inhibition is 20.6% (active). As to `CC1C(=O)N(C)C(=O)c2nc[nH]c21` (centres undefined), the inhibition was 2.6% (active). Turning to `O=c1c(-c2ccc(O)cc2)coc2cc(O)cc(O)c12`, the inhibition is 33.2% (active).

As to `Cn1c(=O)c2[nH]c(C3CCCC3)nc2n(C)c1=O`, the inhibition is 7.5% (active). As for `CCCCCCCCCC(=O)NC(CN1CCOCC1)[C@H](O)c1ccccc1` (some centres undefined), the inhibition is -17.8%. On to `CC(C)(C)C(=O)Oc1ccc(S(=O)(=O)Nc2ccccc2C(=O)NCC(=O)O)cc1`, for which the inhibition was 18.6% (active). `OCCN1CCN(CCCN2c3ccccc3Sc3ccc(C(F)(F)F)cc32)CC1`: the inhibition is 92.8% (active). Consider `CN1CCN(C2=Nc3cc(Cl)ccc3Nc3ccccc32)CC1`, for which the inhibition was 78.4% (active). On to `CC1=C(CC(=O)O)c2cc(F)ccc2/C1=C\c1ccc(S(C)=O)cc1` (centres undefined), for which the inhibition is 14.1% (active).

`N[C@@H](Cc1ccc(O)c(O)c1)C(=O)O`: the inhibition was 43.6% (active).

As for `CN(C)CCCc1cc(C(=O)Nc2ccc(-c3ccncc3)cc2)ccc1O`, the inhibition was 14.6% (active).

`CCSC(=N)N`: the inhibition was 3% (active).

For `CN(C)C(=O)C(CCN1CCC(O)(c2ccc(Cl)cc2)CC1)(c1ccccc1)c1ccccc1`, the inhibition is -0.4%. With `COC(=O)C1=C(C)NC(C)=C(C(=O)OCCN(C)Cc2ccccc2)C1c1cccc([N+](=O)[O-])c1` (centres undefined), the inhibition is 6.8% (active).

As for `COC(=O)[C@H](NC(=O)c1cc(-c2ccccc2)nc2ccccc12)c1ccccc1`, the inhibition was 4.2% (active). Turning to `O=C(O)CC1CCCc2ccccc2C1O` (centres undefined), the inhibition is 8.6% (active).

As for `CCCCC[C@H](CC(=O)NO)C(=O)N[C@H](C(=O)N1CCC[C@H]1CO)C(C)C`, the inhibition is -27.8%. `Nc1nc2c(ncn2COC(CO)CO)c(=O)[nH]1`: the inhibition was 10.7% (active).

On to `CC#C[C@]1(O)CC[C@H]2[C@@H]3CCC4=CC(=O)CCC4=C3[C@@H](c3ccc(N(C)C)cc3)C[C@@]21C`, for which the inhibition was 89.8% (active). For `COc1cc2c(cc1OC)C1CC(=O)C(CC(C)C)CN1CC2` (centres undefined), the inhibition is 6.3% (active). As to `Nc1ncnc2n[nH]c(Nc3ccc(F)cc3)c12`, the inhibition was 81.8% (active). Regarding `NC(N)=Nc1nc(CSCC/C(N)=N/S(N)(=O)=O)cs1`, the inhibition is 19.1% (active). Take `CCN(CC)CC(=O)Nc1c(C)cccc1C`: the inhibition is 6.5% (active). On to `CCN(CC)CCCN(c1ccccc1)C1Cc2ccccc2C1`, for which the inhibition was 94.2% (active). The result for `O=C(c1cc(O)c(O)c([N+](=O)[O-])c1)c1ccccc1F` reads 83.5% (active); that for `COc1ccc2[nH]cc(CCNC(C)=O)c2c1`, 15.6% (active); that for `c1ccc2nc(C3=NCCN3)ccc2c1`, -4.5%. Turning to `C/C(=C\c1ccc(C(=O)O)cc1)c1ccc2c(c1)C(C)(C)CCC2(C)C`, the inhibition was 5.8% (active). In the case of `CN1[C@@H](CC(=O)c2ccccc2)CCC[C@H]1C[C@H](O)c1ccccc1`, the inhibition is 15.5% (active). As for `NC/C=C/C(=O)O`, the inhibition is 1.4% (active).
